# In the supplement of paper PMC6411743:
# ± gives the standard deviation of the averaged measurements. The full data set covers some 6,200 targets. This sample favours those with the largest changes.
# Compound: Nc1ncnc2c1ncn2[C@@H]1O[C@H](COP(=O)(O)OP(=O)(O)NP(=O)(O)O)[C@@H](O)[C@H]1O [adenylyl imidodiphosphate]
# Test: NP40-soluble protein abundance relative to vehicle (solubility fold change) (ratio); higher = more soluble protein in presence of AMP-PNP
# Summary of the method: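 Crude Jurkat lysate, prepared by Dounce homogenisation, was exposed to eight concentrations from 0.1 to 10 mM for 10 min at room temperature and then 3 min at 37 °C. Solubilisation used 0.8% NP40 with benzonase for 60 min at 4 °C, followed by ultracentrifugation and TMT labelling of the supernatant for LC-MS/MS. After vsn normalisation of intensities, each value is the fold change against the detergent-processed vehicle within each replicate, across three independent experiments.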
# Chain of UniProt Q9NRY4 (Q9NRY4 whole entry): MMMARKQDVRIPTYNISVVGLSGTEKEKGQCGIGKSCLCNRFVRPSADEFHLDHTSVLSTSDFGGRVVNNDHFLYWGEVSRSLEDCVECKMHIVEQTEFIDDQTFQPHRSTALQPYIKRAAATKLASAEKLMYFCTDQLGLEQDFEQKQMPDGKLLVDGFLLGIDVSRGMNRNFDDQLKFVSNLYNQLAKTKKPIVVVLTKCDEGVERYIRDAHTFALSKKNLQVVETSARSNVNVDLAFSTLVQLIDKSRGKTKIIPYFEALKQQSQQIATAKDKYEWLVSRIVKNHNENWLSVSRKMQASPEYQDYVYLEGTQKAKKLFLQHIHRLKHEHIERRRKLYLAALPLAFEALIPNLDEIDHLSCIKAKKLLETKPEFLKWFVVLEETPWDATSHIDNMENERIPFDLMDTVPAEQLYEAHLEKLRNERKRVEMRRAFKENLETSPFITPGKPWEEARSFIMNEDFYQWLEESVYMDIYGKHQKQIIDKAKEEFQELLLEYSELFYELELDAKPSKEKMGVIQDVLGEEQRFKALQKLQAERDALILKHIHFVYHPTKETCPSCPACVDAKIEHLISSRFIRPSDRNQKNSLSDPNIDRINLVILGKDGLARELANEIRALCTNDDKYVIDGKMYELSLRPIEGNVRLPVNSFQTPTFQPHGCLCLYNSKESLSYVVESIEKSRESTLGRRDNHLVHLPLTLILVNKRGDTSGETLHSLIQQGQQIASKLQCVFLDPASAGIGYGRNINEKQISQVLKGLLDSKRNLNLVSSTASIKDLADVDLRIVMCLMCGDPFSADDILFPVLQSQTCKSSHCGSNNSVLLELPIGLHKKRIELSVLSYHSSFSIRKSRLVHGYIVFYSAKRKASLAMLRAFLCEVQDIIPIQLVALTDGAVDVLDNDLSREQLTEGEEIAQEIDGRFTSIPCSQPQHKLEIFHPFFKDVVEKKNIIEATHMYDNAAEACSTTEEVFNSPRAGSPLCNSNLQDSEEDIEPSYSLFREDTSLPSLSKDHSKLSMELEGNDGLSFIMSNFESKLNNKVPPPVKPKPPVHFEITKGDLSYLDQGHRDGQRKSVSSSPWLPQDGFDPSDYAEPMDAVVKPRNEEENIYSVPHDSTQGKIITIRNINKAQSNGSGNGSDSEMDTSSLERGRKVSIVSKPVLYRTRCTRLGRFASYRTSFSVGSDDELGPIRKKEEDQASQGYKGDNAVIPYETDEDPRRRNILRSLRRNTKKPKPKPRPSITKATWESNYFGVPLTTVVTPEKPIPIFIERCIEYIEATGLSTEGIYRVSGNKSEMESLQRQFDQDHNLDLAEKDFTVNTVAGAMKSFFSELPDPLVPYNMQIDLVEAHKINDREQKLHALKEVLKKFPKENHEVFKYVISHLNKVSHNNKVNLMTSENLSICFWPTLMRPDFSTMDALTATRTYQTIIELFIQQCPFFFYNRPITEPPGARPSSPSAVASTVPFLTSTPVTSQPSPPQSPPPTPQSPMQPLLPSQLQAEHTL
# Chain of UniProt Q9UIA9 (Q9UIA9 whole entry): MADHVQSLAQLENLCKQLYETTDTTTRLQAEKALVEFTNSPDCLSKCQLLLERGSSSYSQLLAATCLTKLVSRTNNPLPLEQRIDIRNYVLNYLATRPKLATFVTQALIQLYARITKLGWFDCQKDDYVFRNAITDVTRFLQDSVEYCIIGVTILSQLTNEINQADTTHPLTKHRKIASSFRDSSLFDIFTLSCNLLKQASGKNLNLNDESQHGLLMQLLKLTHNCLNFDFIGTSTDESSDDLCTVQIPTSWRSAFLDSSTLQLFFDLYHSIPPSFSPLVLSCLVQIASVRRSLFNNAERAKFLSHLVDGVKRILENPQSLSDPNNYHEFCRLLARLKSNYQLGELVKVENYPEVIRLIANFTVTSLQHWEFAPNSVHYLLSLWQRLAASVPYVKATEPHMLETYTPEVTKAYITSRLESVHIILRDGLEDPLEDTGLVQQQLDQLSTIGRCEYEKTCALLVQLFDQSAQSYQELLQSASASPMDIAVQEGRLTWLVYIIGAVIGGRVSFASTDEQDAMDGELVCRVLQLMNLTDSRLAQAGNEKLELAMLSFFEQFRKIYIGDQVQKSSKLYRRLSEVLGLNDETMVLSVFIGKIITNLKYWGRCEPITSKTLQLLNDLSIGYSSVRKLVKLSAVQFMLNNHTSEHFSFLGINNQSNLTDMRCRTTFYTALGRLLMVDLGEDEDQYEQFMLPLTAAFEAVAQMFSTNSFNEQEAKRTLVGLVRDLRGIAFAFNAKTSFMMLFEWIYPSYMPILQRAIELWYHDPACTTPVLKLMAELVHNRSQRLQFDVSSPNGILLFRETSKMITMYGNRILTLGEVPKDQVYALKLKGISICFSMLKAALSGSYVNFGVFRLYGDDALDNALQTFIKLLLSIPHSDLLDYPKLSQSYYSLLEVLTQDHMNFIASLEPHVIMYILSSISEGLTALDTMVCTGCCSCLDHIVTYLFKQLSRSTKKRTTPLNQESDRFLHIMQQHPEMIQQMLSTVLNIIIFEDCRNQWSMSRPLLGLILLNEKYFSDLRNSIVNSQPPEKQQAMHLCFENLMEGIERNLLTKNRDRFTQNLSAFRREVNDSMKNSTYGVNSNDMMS
# Chain of UniProt Q96PZ0 (Q96PZ0 whole entry): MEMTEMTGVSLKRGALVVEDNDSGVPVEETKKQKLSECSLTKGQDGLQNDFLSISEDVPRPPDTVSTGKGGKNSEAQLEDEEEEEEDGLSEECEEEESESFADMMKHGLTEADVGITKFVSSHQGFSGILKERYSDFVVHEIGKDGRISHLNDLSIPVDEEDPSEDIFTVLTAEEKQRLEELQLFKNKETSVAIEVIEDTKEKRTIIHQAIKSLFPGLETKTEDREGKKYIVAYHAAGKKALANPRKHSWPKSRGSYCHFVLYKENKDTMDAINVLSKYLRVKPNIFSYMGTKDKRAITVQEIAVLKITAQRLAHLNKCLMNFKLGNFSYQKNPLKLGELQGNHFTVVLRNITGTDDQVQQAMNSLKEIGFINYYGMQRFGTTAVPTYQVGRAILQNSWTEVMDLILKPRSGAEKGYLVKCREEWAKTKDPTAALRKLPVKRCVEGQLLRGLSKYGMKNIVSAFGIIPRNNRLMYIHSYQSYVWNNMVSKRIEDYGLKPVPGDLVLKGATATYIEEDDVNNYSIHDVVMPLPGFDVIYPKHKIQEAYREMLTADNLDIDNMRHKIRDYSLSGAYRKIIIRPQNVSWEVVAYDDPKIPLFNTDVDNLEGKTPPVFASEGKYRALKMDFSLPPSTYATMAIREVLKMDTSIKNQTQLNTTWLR
# Chain of UniProt Q9H1D9 (Q9H1D9 whole entry): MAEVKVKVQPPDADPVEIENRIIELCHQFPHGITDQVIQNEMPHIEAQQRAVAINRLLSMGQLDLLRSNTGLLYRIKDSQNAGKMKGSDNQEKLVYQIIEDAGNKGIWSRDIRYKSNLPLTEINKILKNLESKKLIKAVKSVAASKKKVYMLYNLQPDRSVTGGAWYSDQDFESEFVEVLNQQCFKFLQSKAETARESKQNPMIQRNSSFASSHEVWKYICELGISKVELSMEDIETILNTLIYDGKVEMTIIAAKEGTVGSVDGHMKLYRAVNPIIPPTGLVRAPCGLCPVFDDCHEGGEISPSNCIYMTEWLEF
# Chain of UniProt Q96DA2 (Q96DA2 whole entry): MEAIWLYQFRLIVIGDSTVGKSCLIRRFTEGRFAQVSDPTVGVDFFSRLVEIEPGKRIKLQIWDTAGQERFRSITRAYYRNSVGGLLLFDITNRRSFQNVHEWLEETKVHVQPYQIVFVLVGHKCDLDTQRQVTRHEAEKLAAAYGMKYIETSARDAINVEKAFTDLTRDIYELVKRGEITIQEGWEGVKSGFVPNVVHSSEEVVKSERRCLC
# Chain of UniProt Q9BRT2 (Q9BRT2 whole entry, one chain of several): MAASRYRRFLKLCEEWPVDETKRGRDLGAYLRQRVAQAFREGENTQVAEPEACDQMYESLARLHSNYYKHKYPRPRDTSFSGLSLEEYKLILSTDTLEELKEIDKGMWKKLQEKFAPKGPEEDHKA
# Chain of UniProt Q9HCD5 (Q9HCD5 whole entry): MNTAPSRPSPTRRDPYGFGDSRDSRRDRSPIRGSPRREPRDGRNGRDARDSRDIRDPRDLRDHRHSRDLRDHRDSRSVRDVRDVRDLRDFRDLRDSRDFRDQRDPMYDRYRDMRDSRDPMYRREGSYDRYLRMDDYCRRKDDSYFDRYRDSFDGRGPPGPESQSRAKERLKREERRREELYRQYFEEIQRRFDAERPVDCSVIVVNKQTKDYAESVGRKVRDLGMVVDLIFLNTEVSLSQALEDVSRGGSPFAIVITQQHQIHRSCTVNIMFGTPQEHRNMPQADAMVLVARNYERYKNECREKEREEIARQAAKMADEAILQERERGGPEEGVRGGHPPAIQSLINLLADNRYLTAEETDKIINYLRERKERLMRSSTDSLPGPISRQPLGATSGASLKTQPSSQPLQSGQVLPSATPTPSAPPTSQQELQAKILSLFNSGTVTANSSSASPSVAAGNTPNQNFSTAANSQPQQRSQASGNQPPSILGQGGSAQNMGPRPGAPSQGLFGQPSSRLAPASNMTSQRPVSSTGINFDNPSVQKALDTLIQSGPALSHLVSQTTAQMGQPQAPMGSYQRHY
# Chain of UniProt Q9Y508 (Q9Y508 whole entry): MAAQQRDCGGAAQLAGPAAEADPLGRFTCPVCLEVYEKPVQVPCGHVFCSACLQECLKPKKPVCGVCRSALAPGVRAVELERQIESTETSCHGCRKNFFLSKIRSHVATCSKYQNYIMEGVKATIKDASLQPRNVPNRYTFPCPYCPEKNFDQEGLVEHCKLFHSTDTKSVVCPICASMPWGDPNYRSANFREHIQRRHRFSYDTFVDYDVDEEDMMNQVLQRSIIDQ
# Chain of UniProt Q9BRG1 (Q9BRG1 whole entry, one chain of several): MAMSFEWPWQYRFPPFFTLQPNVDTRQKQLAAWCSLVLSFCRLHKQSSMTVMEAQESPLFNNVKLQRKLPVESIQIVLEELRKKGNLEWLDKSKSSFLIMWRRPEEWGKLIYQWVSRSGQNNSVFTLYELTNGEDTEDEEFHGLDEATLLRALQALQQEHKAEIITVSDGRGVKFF
target,measurement,setting,value
NCOA5 (UniProt Q9HCD5),NP40-soluble protein abundance,concentration: 1mM,1.09 ± 0.062
same,NP40-soluble protein abundance,concentration: 2mM,1.18 ± 0.039
same,NP40-soluble protein abundance,concentration: 4mM,1.37 ± 0.081
same,NP40-soluble protein abundance,concentration: 6mM,1.73 ± 0.1
same,NP40-soluble protein abundance,concentration: 8mM,1.89 ± 0.14
same,NP40-soluble protein abundance,concentration: 10mM,2.17 ± 0.35
UniProt Q9Y5Y5|Q9Y5Y5-2,NP40-soluble protein abundance,concentration: 1mM,0.967 ± 0.051
same,NP40-soluble protein abundance,concentration: 2mM,0.97 ± 0.05
same,NP40-soluble protein abundance,concentration: 4mM,0.9611 ± 0.0026
same,NP40-soluble protein abundance,concentration: 6mM,1.04 ± 0.024
same,NP40-soluble protein abundance,concentration: 8mM,1.03 ± 0.032
same,NP40-soluble protein abundance,concentration: 10mM,1.02 ± 0.052
UniProt Q9UM21,NP40-soluble protein abundance,concentration: 1mM,1.02 ± 0.058
same,NP40-soluble protein abundance,concentration: 2mM,0.987 ± 0.034
same,NP40-soluble protein abundance,concentration: 4mM,0.981 ± 0.023
same,NP40-soluble protein abundance,concentration: 6mM,1 ± 0.071
same,NP40-soluble protein abundance,concentration: 8mM,1 ± 0.043
same,NP40-soluble protein abundance,concentration: 10mM,0.991 ± 0.023
PUS7 (UniProt Q96PZ0),NP40-soluble protein abundance,concentration: 1mM,1.03 ± 0.035
same,NP40-soluble protein abundance,concentration: 2mM,1.002 ± 0.0077
same,NP40-soluble protein abundance,concentration: 4mM,1.04 ± 0.019
same,NP40-soluble protein abundance,concentration: 6mM,1.008 ± 0.009
same,NP40-soluble protein abundance,concentration: 8mM,1.01 ± 0.015
same,NP40-soluble protein abundance,concentration: 10mM,1.01 ± 0.028
XPO7 (UniProt Q9UIA9),NP40-soluble protein abundance,concentration: 1mM,0.973 ± 0.036
same,NP40-soluble protein abundance,concentration: 2mM,0.932 ± 0.035
same,NP40-soluble protein abundance,concentration: 4mM,0.96 ± 0.019
same,NP40-soluble protein abundance,concentration: 6mM,0.958 ± 0.037
same,NP40-soluble protein abundance,concentration: 8mM,0.966 ± 0.015
same,NP40-soluble protein abundance,concentration: 10mM,0.939 ± 0.03
POLR3F (UniProt Q9H1D9),NP40-soluble protein abundance,concentration: 1mM,0.959 ± 0.035
same,NP40-soluble protein abundance,concentration: 2mM,0.97 ± 0.08
same,NP40-soluble protein abundance,concentration: 4mM,0.962 ± 0.042
same,NP40-soluble protein abundance,concentration: 6mM,1.04 ± 0.062
same,NP40-soluble protein abundance,concentration: 8mM,1.03 ± 0.077
same,NP40-soluble protein abundance,concentration: 10mM,1.02 ± 0.087
UniProt Q9BRT2|V5IRT4,NP40-soluble protein abundance,concentration: 1mM,1.03 ± 0.022
same,NP40-soluble protein abundance,concentration: 2mM,1.13 ± 0.11
same,NP40-soluble protein abundance,concentration: 4mM,1.03 ± 0.016
same,NP40-soluble protein abundance,concentration: 6mM,1.0141 ± 0.00091
same,NP40-soluble protein abundance,concentration: 8mM,1.025 ± 0.0039
same,NP40-soluble protein abundance,concentration: 10mM,1.011 ± 0.0053
UniProt Q9BRG1|K7EKV4,NP40-soluble protein abundance,concentration: 1mM,1.04 ± 0.028
same,NP40-soluble protein abundance,concentration: 2mM,0.957 ± 0.094
same,NP40-soluble protein abundance,concentration: 4mM,1.02 ± 0.063
same,NP40-soluble protein abundance,concentration: 6mM,0.931 ± 0.043
same,NP40-soluble protein abundance,concentration: 8mM,0.982 ± 0.071
same,NP40-soluble protein abundance,concentration: 10mM,0.942 ± 0.099
UniProt Q99571|Q99571-2|F6SFZ6,NP40-soluble protein abundance,concentration: 1mM,0.986 ± 0.019
same,NP40-soluble protein abundance,concentration: 2mM,0.959 ± 0.019
same,NP40-soluble protein abundance,concentration: 4mM,0.971 ± 0.019
same,NP40-soluble protein abundance,concentration: 6mM,1.014 ± 0.0026
same,NP40-soluble protein abundance,concentration: 8mM,1.012 ± 0.0075
same,NP40-soluble protein abundance,concentration: 10mM,1.01 ± 0.039
UniProt Q9HCJ0|Q9HCJ0-2,NP40-soluble protein abundance,concentration: 1mM,1.043 ± 0.0013
same,NP40-soluble protein abundance,concentration: 2mM,1.033 ± 0.0035
same,NP40-soluble protein abundance,concentration: 4mM,1.01 ± 0.013
same,NP40-soluble protein abundance,concentration: 6mM,1.01 ± 0.022
same,NP40-soluble protein abundance,concentration: 8mM,1 ± 0.016
same,NP40-soluble protein abundance,concentration: 10mM,1.02 ± 0.02
UniProt Q9NRY4,NP40-soluble protein abundance,concentration: 1mM,0.9859 ± 0.0086
same,NP40-soluble protein abundance,concentration: 2mM,0.971 ± 0.035
same,NP40-soluble protein abundance,concentration: 4mM,0.999 ± 0.028
same,NP40-soluble protein abundance,concentration: 6mM,0.984 ± 0.03
same,NP40-soluble protein abundance,concentration: 8mM,0.964 ± 0.036
same,NP40-soluble protein abundance,concentration: 10mM,0.935 ± 0.024
RAB39B (UniProt Q96DA2),NP40-soluble protein abundance,concentration: 1mM,1 ± 0.025
same,NP40-soluble protein abundance,concentration: 2mM,0.934 ± 0.066
same,NP40-soluble protein abundance,concentration: 4mM,0.996 ± 0.019
same,NP40-soluble protein abundance,concentration: 6mM,0.9868 ± 0.0097
same,NP40-soluble protein abundance,concentration: 8mM,0.986 ± 0.015
same,NP40-soluble protein abundance,concentration: 10mM,0.954 ± 0.041
UniProt Q9P1W8|Q9P1W8-2,NP40-soluble protein abundance,concentration: 1mM,0.9928 ± 0.0047
same,NP40-soluble protein abundance,concentration: 2mM,1.04 ± 0.041
same,NP40-soluble protein abundance,concentration: 4mM,1.02 ± 0.018
same,NP40-soluble protein abundance,concentration: 6mM,1.0109 ± 0.00039
same,NP40-soluble protein abundance,concentration: 8mM,1.0171 ± 0.00063
same,NP40-soluble protein abundance,concentration: 10mM,1.024 ± 0.0042
RNF114 (UniProt Q9Y508),NP40-soluble protein abundance,concentration: 1mM,1.034 ± 0.0076
same,NP40-soluble protein abundance,concentration: 2mM,0.993 ± 0.021
same,NP40-soluble protein abundance,concentration: 4mM,1.03 ± 0.019
same,NP40-soluble protein abundance,concentration: 6mM,1.024 ± 0.0039
same,NP40-soluble protein abundance,concentration: 8mM,1.04 ± 0.018
same,NP40-soluble protein abundance,concentration: 10mM,1 ± 0.013
